Bioassay records: PubChem BioAssay, National Center for Advancing Translational Sciences (NCATS)
Shiga toxin inh = Shiga toxin inhibition; 290,000 compounds, 9.2% hits; inhibition, % at 38.7 µM; Vero cells, Shiga toxin protein synthesis inhibition reporter; in the data active means inhibition mostly above about 28%, no sharp cut-off; inactive means mostly below about 43%; further: 0% is about no effect
SARS PLP yeast = blocks SARS-CoV papain-like protease in a yeast assay; S. cerevisiae expressing SARS-CoV PLpro, growth rescue; Potency, µM (series often up to 32.9 µM), inactives show top-dose activity, positive = growth rescue, most hits filed as activators; 330,000 compounds, 0.19% hits; AID 485353; calls by dose curve; further: potency means the concentration at half of the fitted maximal effect; 0% is about no effect; nearly all actives have a fitted effect of over 55% in size
NS1 function inh = inhibitors of influenza NS1 protein function. Potency, µM (highest dose often 46.1 µM), for inactives: at the highest dose activity, positive = more growth. 270,000 compounds, 0.4% hits; calls by dose curve; further: potency means the concentration at half of the fitted maximal effect; actives are rising curves; nearly all actives have a fitted effect of over 50% in size
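Growth recovery, yeast-based: influenza A NS1 expressed in S. cerevisiae causes slow growth, and suppressors are detected by OD600. The parent strain without NS1 is used as positive control.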
Pf growth 96h = P. falciparum growth inhibition at 96 hour, primary screen for plastid delayed-death inhibitors | P. falciparum luciferase reporter growth, 96 h | 320,000 compounds, 6.9% hits | Potency, µM (titrated, usually from 28.7 µM), for the others: top-dose activity change, negative = inhibition, most hits filed as inhibitors; further: potency means the concentration at half of the fitted maximal effect; on the % scale 0 is the no-effect control and ±100 the full control effect
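P. falciparum expressing integrated firefly luciferase grown in erythrocytes (2% hematocrit, 0.05% parasitemia final) with compounds for 96 hours at 37 C, 5% CO2. Growth inhibition read as loss of luminescence after adding luciferase detection reagent.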
Pf growth 48h = inhibits P. falciparum growth in the first generation, 48 h | AID 504832 | P. falciparum luciferase growth in erythrocytes, 48 h | Potency, µM (top dose mostly 28.7 µM), for inactives: at the highest dose activity change, negative = inhibition, actives largely listed as inhibitors | 310,000 compounds, 5.9% hits; further: potency means the concentration at half of the fitted maximal effect; on the % scale 0 is the no-effect control and ±100 the full control effect
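Luminescence readout; reporter = integrated firefly luciferase in P. falciparum. RBC culture at 2% hematocrit, 0.1% parasitemia final, 37 C/5% CO2; decreased signal taken as growth inhibition.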
Cycloheximide cs = counter-screen for Shiga toxin inhibitors: cycloheximide protein synthesis inhibition | cell reporter, cycloheximide protein synthesis inhibition counterscreen | AID 2314 | max response, % | 300,000 compounds, 12% hits; in the data active means max response mostly above about 13%, no sharp cut-off; inactive means mostly below about 14%; further: read at 38.3 µM for the half of the compounds with a filed dose; 0% is about no effect
* hit, by the source's call. This is a sample that favours compounds with a hit; in the whole collection about 21% have one here. Unless noted, the call rests on the fitted dose curve; in most records, active means well fitted inhibition curve with a large enough effect; inconclusive means small, poorly fitted or top-dose-only effect, or another doubt; inactive means no such curve, though single readings can be large or run the other way.

Results for Clc1ccc(-c2noc(CSc3nnc(Cc4cccs4)n3-c3ccccc3)n2)cc1 ?
Shiga toxin inh: -9; SARS PLP yeast: -9%; NS1 function inh: 29%; Pf growth 96h: -10%; Cycloheximide cs: -6

How did CCCCCC1C(=O)C[C@@H]2CCN3C(=O)CCC[C@H]1[C@H]23 (some centres undefined) do in these assays?
Shiga toxin inh: inactive; SARS PLP yeast: 13%; Cycloheximide cs: 0

How did O=c1[nH]nc(SCCS(=O)(=O)c2ccc(F)cc2)n1-c1ccc2c(c1)OCCO2 do in these assays?
Shiga toxin inh: 1; SARS PLP yeast: 0%; NS1 function inh: 0%; Pf growth 96h: 6%; Pf growth 48h: 6%; Cycloheximide cs: 2

Results for COC(=O)c1ccccc1NC(=O)c1noc2c1CCCC2 ?
Shiga toxin inh: 21; SARS PLP yeast: 0%; NS1 function inh: -18%; Pf growth 96h: 9.3µM*; Pf growth 48h: 30%; Cycloheximide cs: -3

What do the screens show for `Cc1cc([N+](=O)[O-])nn1CC(=O)NCCc1c[nH]c2ccccc12`?
Shiga toxin inh: -14; SARS PLP yeast: 1%; Pf growth 96h: 30%; Pf growth 48h: inconclusive; Cycloheximide cs: 5

What do the screens show for `COc1cccc2cc(C(=O)Nc3ccccc3Cl)/c(=N/NS(=O)(=O)c3ccccc3)oc12`?
Shiga toxin inh: 4; SARS PLP yeast: -3%; NS1 function inh: -4%; Pf growth 96h: 7%; Pf growth 48h: 0%; Cycloheximide cs: 16

Results for CCCn1nc(NC(=O)c2cccs2)c2cc3ccc(C)cc3nc21 ?
Shiga toxin inh: -1; SARS PLP yeast: 1%; NS1 function inh: -7%; Pf growth 96h: inconclusive; Pf growth 48h: 2.9µM*; Cycloheximide cs: -1

How did CC(C)N(CCn1c(=S)[nH]c2ccccc2c1=O)C(C)C do in these assays?
Shiga toxin inh: -13; SARS PLP yeast: 2%; NS1 function inh: 1%; Pf growth 96h: 2.9µM*; Cycloheximide cs: -2

How did CNc1cc([N+](=O)[O-])ccc1OCc1ccccc1 do in these assays?
Shiga toxin inh: 90*; SARS PLP yeast: -5%; NS1 function inh: -37%; Pf growth 96h: 25%; Pf growth 48h: 22%; Cycloheximide cs: 27*

How did COC(=O)c1c(NC(=O)CN2C(=O)NC3(CCc4ccccc4C3)C2=O)sc2c1CCCCC2 (centres undefined) do in these assays?
Shiga toxin inh: -18; SARS PLP yeast: -3%; NS1 function inh: 0%; Pf growth 96h: -2%; Pf growth 48h: -18%; Cycloheximide cs: -6

What do the screens show for `Cc1cc(C(=O)Nc2ccc(C#N)cc2)on1`?
Shiga toxin inh: 5; SARS PLP yeast: -3%; NS1 function inh: -1%; Pf growth 96h: 14%; Pf growth 48h: 36%; Cycloheximide cs: 8

Results for CN(Cc1ccccc1)C(=O)CSc1n[nH]c(N)n1 ?
Shiga toxin inh: -14; SARS PLP yeast: 2%; NS1 function inh: 5%; Pf growth 96h: -3%; Pf growth 48h: 1%; Cycloheximide cs: -2

What do the screens show for `c1ccc(Cc2nnc(N3CCCCC3)c3ccccc23)cc1`?
Shiga toxin inh: 60; SARS PLP yeast: -4%; Pf growth 96h: inconclusive; Pf growth 48h: 53%; Cycloheximide cs: 34

What do the screens show for `CC(C)c1ccc(NC2CCCN(C(=O)c3ccco3)C2)cc1` (centres undefined)?
Shiga toxin inh: 43; SARS PLP yeast: -4%; NS1 function inh: -18%; Pf growth 96h: -4%; Pf growth 48h: -28%; Cycloheximide cs: 13*

Results for CC1=NN(C(N)=S)C(=O)C1N=Nc1ccc(F)cc1 (centres undefined) ?
Shiga toxin inh: 66*; SARS PLP yeast: 1%; NS1 function inh: -42%; Pf growth 96h: 19%; Pf growth 48h: 1.9µM*; Cycloheximide cs: 25*

Results for C/C(=N/Nc1ccccc1[N+](=O)[O-])c1ccc([N+](=O)[O-])cc1 ?
Shiga toxin inh: -7; SARS PLP yeast: -1%; NS1 function inh: -1%; Pf growth 96h: inconclusive; Pf growth 48h: 24%; Cycloheximide cs: -8

How did Cc1ccc(/C=C2\SC(=S)N(CCC(=O)NNS(=O)(=O)c3ccc(C)cc3)C2=O)cc1 do in these assays?
Shiga toxin inh: 13; SARS PLP yeast: 25%; NS1 function inh: 12%; Pf growth 96h: 0%; Pf growth 48h: 31%; Cycloheximide cs: 25*

Results for COc1ccc2c(c1)O[C@H](c1ccc3c(c1)OCO3)[C@@H](O)C2=O ?
Shiga toxin inh: 58*; SARS PLP yeast: -4%; NS1 function inh: -3%; Pf growth 96h: inconclusive; Pf growth 48h: -8%; Cycloheximide cs: 38*

How did Cc1cc(SCc2sc(-c3ccc(C(F)(F)F)c(F)c3)nc2C)ccc1OCC(=O)O do in these assays?
Shiga toxin inh: -10; Cycloheximide cs: 15

Results for COc1ccc([N+](=O)[O-])cc1NS(=O)(=O)Cc1ccccc1 ?
Shiga toxin inh: -7; SARS PLP yeast: -9%; NS1 function inh: 6%; Pf growth 96h: 3%; Pf growth 48h: 2%; Cycloheximide cs: -1

What do the screens show for `Cc1c(C(=O)N2CCCCC2)c(S(=O)(=O)NCc2ccccc2Cl)c(C)n1C`?
Shiga toxin inh: -2; SARS PLP yeast: -8%; NS1 function inh: -3%; Pf growth 96h: 13µM*; Pf growth 48h: -11%; Cycloheximide cs: -3

How did O=C(Oc1ccc(N(C(=O)c2ccncc2)S(=O)(=O)c2ccc(Cl)cc2)cc1)c1ccncc1 do in these assays?
Shiga toxin inh: 19; SARS PLP yeast: -1%; NS1 function inh: -72%; Pf growth 96h: 2.6µM*; Pf growth 48h: 10%; Cycloheximide cs: -2

Results for O=C(NCCc1ccccc1)c1cc(=O)[nH]c2ccccc12 ?
Shiga toxin inh: -5; SARS PLP yeast: 7%; Pf growth 96h: -11%; Pf growth 48h: 18%; Cycloheximide cs: -5

Results for Cc1ccc(OCc2ccc(Br)cc2)c([N+](=O)[O-])n1 ?
Shiga toxin inh: 84*; SARS PLP yeast: -1%; NS1 function inh: -5%; Pf growth 96h: 473%; Pf growth 48h: inactive; Cycloheximide cs: 56*

What do the screens show for `Cc1csc(NC(=O)CSc2ncc(-c3ccccc3)[nH]2)n1`?
Shiga toxin inh: 10; SARS PLP yeast: -7%; NS1 function inh: -13%; Pf growth 96h: 31%; Pf growth 48h: 73%; Cycloheximide cs: 30*

Results for COc1ccc2nc(NC(=O)c3sc4nc(C)cc(C)c4c3N)sc2c1 ?
Shiga toxin inh: 76*; SARS PLP yeast: 1%; NS1 function inh: 12%; Pf growth 96h: 215%; Pf growth 48h: 149%; Cycloheximide cs: 36*

What do the screens show for `CCn1cc(C(=O)NCc2ccc(OC)cc2)c(=O)c2ccc(C)nc21`?
SARS PLP yeast: -2%; NS1 function inh: 0%; Pf growth 96h: -24%; Pf growth 48h: 24%; Cycloheximide cs: -4
